For 36 compounds, Potency and outcome results are on record in PubChem BioAssay (Tox21).

The structures appear in SMILES notation. Inconclusive results are not listed. A call without a number means that no potency is given here. Activity calls are given as the source filed them. Unless noted, calls follow the shape of the full dose curve.

One test can be described thus: qHTS assay for small molecule agonists of the p53 signaling pathway - cell viability (AID 651633).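 Also: p53RE-bla HCT reporter cells with a stable beta-lactamase p53 reporter; nearly all actives have a fitted effect of over 30% in size.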 As to conditions: p53RE-bla HCT-116 viability, ATP luminescence, 16 h; series mostly up to 83.3 µM. The method in brief:
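p53RE-bla cells were treated with compound for 16 hours at 37 C. Cytotoxicity was then measured as CellTiter-Glo luminescence after 30 min at room temperature.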
In the case of `CC1(C)[C@@H]2CC[C@@]1(C)[C@H](O)C2`, the Potency entry was “inactive”.
Same read-out and setting: for `CC(C)C1CCC(O)CC1` (stereo not drawn) the value was “inactive”; for `CC(C)NNC(=O)c1ccncc1`, “inactive”; for `CC(=O)c1cnccn1`, “inactive”.
In the case of `NC(=O)Cc1cccc2ccccc12`, the Potency entry is “inactive”.
For the compound `C=CN1CCCCCC1=O`, the Potency result is “inactive”.
Regarding `O=C1NC(=O)C2CC=CCC12` (stereo not drawn), the Potency result was “inactive”.
For the compound `c1coc(CNc2ncnc3nc[nH]c23)c1`, the Potency entry is “inactive”.
With `CC(C)[C@H]1CC[C@@H](C)CC1=O`, the Potency entry is “inactive”.
As to `CC(=O)N1C[C@H](O)C[C@H]1C(=O)O`, the Potency result is “inactive”.
For `CCCCCCCCN1CCCC1=O`, the Potency result was “inactive”.
In the case of `CC1=NN(c2cc(S(=O)(=O)O)ccc2Cl)C(=O)C1N=Nc1ccccc1` (stereo not drawn), the Potency entry was “inactive”.
As for `CCCCCCCCCCCCCCC(=O)O`, the Potency entry is “inactive”.
For `COC(=O)Nc1ccc(Cl)c(Cl)c1`, the Potency entry is “inactive”.
The same measure, in the same setting: for `Nc1ccccn1` the value was “inactive”.
Take `CCCCS(=O)(=O)N[C@@H](Cc1ccc(OCCCCC2CCNCC2)cc1)C(=O)O`: the Potency result was “inactive”.
Regarding `CC(C)CCCO`, the Potency entry is “inactive”.
As to `CC(C)C[C@@H](N)C(=O)O`, the Potency entry is “inactive”.
With `Clc1cc(Cl)c(Cl)nc1Cl`, the Potency entry was “inactive”.
With `CC(=O)c1ccc2ccccc2c1`, the Potency entry is “inactive”.
On the same count and under the same terms, for `CCCCCC(C)N` (stereo not drawn) the value was “inactive”.
As for `CCOC(=O)COc1cc(-n2ncc(C(F)(F)F)c(C)c2=O)c(F)cc1Cl`, the Potency result was “inactive”.
Regarding `O=C(O)Cc1csc(-c2ccc(Cl)cc2)n1`, the Potency entry is “inactive”.
Turning to `C=C(C)C(=O)OCC1CCCO1` (stereo not drawn), the Potency entry is “inactive”.
Regarding `Nc1c2c(nc3c1CCC3)CCCC2`, the Potency result is “inactive”.
With `C[N+]1(C)[C@@H]2CC(OC(=O)[C@H](CO)c3ccccc3)C[C@H]1[C@@H]1O[C@@H]12` (stereo partly drawn), the Potency result is “inactive”.
Regarding `CN1CCN(c2cc3c(nn2)Oc2ccccc2N3C)CC1`, the Potency entry is “inactive”.
Regarding `Cc1cccc(C)c1NC(=O)CC12CCCN1CCC2`, the Potency result is “inactive”.
`O=C(O)CCSCCC(=O)O`: the Potency entry is “inactive”.
Turning to `CCOC(=O)CCC(=O)OCC`, the Potency entry was “inactive”.
Consider `CCN(CC#N)c1cccc(C)c1`, for which the Potency result was “inactive”.
Regarding `O=C(O)CNC(=O)c1ccc(CO)o1`, the Potency result was “inactive”.
`CC(=O)Oc1cccc(C)c1`: the Potency result is “inactive”.
As to `NO`, the Potency result was “inactive”.
As to `O=CN(CCO)CCO`, the Potency result is “inactive”.
Take `c1ccc(CCc2ccccc2)cc1`: the Potency entry was “inactive”.

A short description of a further test: qHTS assay for small molecules that induce genotoxicity in human embryonic kidney cells expressing luciferase-tagged ATAD5 - cell viability (AID 651634). Also: nearly all actives have a fitted effect of over 25% in size. The following applies: HEK293T ATAD5-luc cells viability, CellTiter-Fluor, 15.5 h; series mostly up to 83.3 µM. The essentials: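 Live-cell protease activity (CellTiter-Fluor, fluorescence) indicates viability. HEK293T cells with luciferase-tagged ATAD5; 15.5 hr compound treatment at 37C.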
A general note: In qHTS, concentration-response curves come from the screen itself.
For the compound `CC1(C)[C@@H]2CC[C@@]1(C)[C@H](O)C2`, the Potency entry is “inactive”.
Consider `CC(C)C1CCC(O)CC1` (stereo not drawn), for which the Potency entry was “inactive”.
On the same count and under the same terms, for `CC(C)NNC(=O)c1ccncc1` the value was “inactive”; for `CC(=O)c1cnccn1`, “inactive”.
Same read-out and setting: for `NC(=O)Cc1cccc2ccccc12` the value was “inactive”; for `C=CN1CCCCCC1=O`, “inactive”.
In the case of `O=C1NC(=O)C2CC=CCC12` (stereo not drawn), the Potency result is “inactive”.
On the same count and under the same terms, for `c1coc(CNc2ncnc3nc[nH]c23)c1` the value was “inactive”; for `CC(C)[C@H]1CC[C@@H](C)CC1=O`, “inactive”.
Consider `CC(=O)N1C[C@H](O)C[C@H]1C(=O)O`, for which the Potency result is “inactive”.
As for `CCCCCCCCN1CCCC1=O`, the Potency entry is “inactive”.
For `COC(=O)Nc1ccc(Cl)c(Cl)c1`, the Potency entry is “inactive”.
The same measure, in the same setting: for `Nc1ccccn1` the value was “inactive”.
As to `CC(C)CCCO`, the Potency result was “inactive”.
For `CC(C)C[C@@H](N)C(=O)O`, the Potency result was “inactive”.
As for `Clc1cc(Cl)c(Cl)nc1Cl`, the Potency entry was “inactive”.
As for `CC(=O)c1ccc2ccccc2c1`, the Potency result was “inactive”.
Turning to `CCCCCC(C)N` (stereo not drawn), the Potency entry was “inactive”.
Regarding `CCOC(=O)COc1cc(-n2ncc(C(F)(F)F)c(C)c2=O)c(F)cc1Cl`, the Potency result is “inactive”.
Turning to `O=C(O)Cc1csc(-c2ccc(Cl)cc2)n1`, the Potency result is “inactive”.
Take `C=C(C)C(=O)OCC1CCCO1` (stereo not drawn): the Potency entry was “inactive”.
Still for that read-out and setting: for `Nc1c2c(nc3c1CCC3)CCCC2` the value was “inactive”; for `C[N+]1(C)[C@@H]2CC(OC(=O)[C@H](CO)c3ccccc3)C[C@H]1[C@@H]1O[C@@H]12` (stereo partly drawn), “inactive”; for `CN1CCN(c2cc3c(nn2)Oc2ccccc2N3C)CC1`, “inactive”.
On the same count and under the same terms, for `Cc1cccc(C)c1NC(=O)CC12CCCN1CCC2` the value was “inactive”; for `O=C(O)CCSCCC(=O)O`, “inactive”; for `CCOC(=O)CCC(=O)OCC`, “inactive”.
`O=C(O)CNC(=O)c1ccc(CO)o1`: the Potency entry is “inactive”.
`CC(=O)Oc1cccc(C)c1`: the Potency entry is “inactive”.
For `NO`, the Potency result was “inactive”.
For `O=CN(CCO)CCO`, the Potency entry is “inactive”.
Take `c1ccc(CCc2ccccc2)cc1`: the Potency result was “inactive”.

A further test is described as follows: qHTS assay for small molecule disruptors of the mitochondrial membrane potential - cell viability (AID 720634).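 Also: human HepG2 liver cancer cells; nearly all actives have a fitted effect of over 20% in size.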 As to conditions: HepG2 viability, ATP luminescence (CellTiter-Glo), 1 h; series mostly up to 83.2 µM. The method in brief: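 Human hepatoma HepG2 cells were treated for 1 hr with test chemicals, then given m-MPI dye and CellTiter-Glo. Cell viability reflects luminescence proportional to cellular ATP.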
Consider `NC(=O)Cc1cccc2ccccc12`, for which the result was inactive.
For the compound `O=C1NC(=O)C2CC=CCC12` (stereo not drawn), the outcome was inactive.
Take `CC(C)[C@H]1CC[C@@H](C)CC1=O`: the call was inactive.
With `CC1=NN(c2cc(S(=O)(=O)O)ccc2Cl)C(=O)C1N=Nc1ccccc1` (stereo not drawn), the outcome was inactive.
As to `Nc1ccccn1`, the call was inactive.
Regarding `O=C(O)Cc1csc(-c2ccc(Cl)cc2)n1`, the compound was called inactive.
Consider `Nc1c2c(nc3c1CCC3)CCCC2`, for which the outcome was inactive.
On the same count and under the same terms, for `CN1CCN(c2cc3c(nn2)Oc2ccccc2N3C)CC1` the value was “inactive”.
Consider `CCN(CC#N)c1cccc(C)c1`, for which the result was inactive.
For the compound `NO`, the call was inactive.
Turning to `O=CN(CCO)CCO`, the call was inactive.

A further test is described as follows: qHTS assay for small molecule disruptors of the mitochondrial membrane potential (AID 720635; active = well fitted inhibition curve with a large enough effect in the signal ratio in the repeat runs; the % refers to the signal ratio; also: potency is read from the fitted curve at half-maximal effect). As to conditions: HepG2 mitochondrial membrane potential, Mito-MPS dye ratio; series mostly up to 83.2 µM. The essentials: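 HepG2 cells exposed to compound 1 hr at 37C, then Mito-MPS dye 30 min. Ratio read of aggregate (540/590 nm) versus monomer (490/535 nm) fluorescence.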
As for `CC(C)NNC(=O)c1ccncc1`, the Potency result was “inactive”.
Turning to `CC(=O)c1cnccn1`, the Potency result is “inactive”.
In the case of `C=CN1CCCCCC1=O`, the Potency entry was “inactive”.
Consider `CC(=O)N1C[C@H](O)C[C@H]1C(=O)O`, for which the Potency entry is “inactive”.
Regarding `CCCCCCCCCCCCCCC(=O)O`, the Potency entry was “inactive”.
Regarding `COC(=O)Nc1ccc(Cl)c(Cl)c1`, the Potency is 60.8 µM (active).
As to `CCCCS(=O)(=O)N[C@@H](Cc1ccc(OCCCCC2CCNCC2)cc1)C(=O)O`, the Potency result is “inactive”.
Regarding `Clc1cc(Cl)c(Cl)nc1Cl`, the Potency entry is “inactive”.
In the case of `CCCCCC(C)N` (stereo not drawn), the Potency entry is “inactive”.
`O=C(O)Cc1csc(-c2ccc(Cl)cc2)n1`: the Potency entry is “inactive”.
Same read-out and setting: for `C=C(C)C(=O)OCC1CCCO1` (stereo not drawn) the value was “inactive”.
Turning to `Nc1c2c(nc3c1CCC3)CCCC2`, the Potency result was “inactive”.
Consider `CN1CCN(c2cc3c(nn2)Oc2ccccc2N3C)CC1`, for which the Potency result is “inactive”.
Regarding `Cc1cccc(C)c1NC(=O)CC12CCCN1CCC2`, the Potency entry is “inactive”.
With `O=C(O)CCSCCC(=O)O`, the Potency result is “inactive”.
`CC(=O)Oc1cccc(C)c1`: the Potency entry was “inactive”.
Same read-out and setting: for `NO` the value was 55.5 µM (active); for `O=CN(CCO)CCO`, “inactive”; for `c1ccc(CCc2ccccc2)cc1`, “inactive”.
